Rows were chosen to be rich in hits. Some 4.8% of all compounds tested hit in one or more screens of this group.
ATXN2 expr inh: reduces ATXN2 reporter expression in HEK-293 cells | HEK-293 ATXN2-luciferase reporter, luminescence, 24 h | 360,000 compounds, 0.72% hits | Potency, µM (top dose mostly 57 µM), for the others: at the top dose activity change, negative = inhibition, most hits filed as inhibitors | AID 1745845; also: potency is read from the fitted curve at half-maximal effect; % is scaled to controls: 0 for no effect and ±100 for the full control effect; nearly all actives have a fitted effect of over 55% in size
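qHTS (up to 57 uM final) was run with 24 h compound exposure of reporter cells at 37 °C. Each well was multiplexed: SteadyGlo luminescence measured ATXN2-luciferase expression after a fluorogenic Gly-Phe-AFC viability readout (25 uM final).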
IL1B secr inh: blocks inflammasome-driven IL-1 beta release | THP-1 LPS/ATP IL-1B secretion, AlphaLISA, 16 h; stronger effect = lower value | activity change, % at 57.5 µM | 360,000 compounds, 4.7% hits | AID 743279; in the data active = activity change below about -50%; inconclusive = mostly about -30% to -49%; also: % is scaled to controls: 0 for no effect and ±100 for the full control effect
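THP-1 cells pretreated 1 hr with compounds (up to 57.5 uM final), then stimulated with LPS (250 ng/mL final) plus ATP (1.25 mM final); secreted IL-1B measured by AlphaLISA after 16 hr, decreased signal indicating inhibition.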
S2 tox: cell viability loss in ATXN counter-screen. S2 cells (HEK-293 line with an ATXN2-luciferase reporter) viability, CellTiter-Fluor protease fluorescence, 24 h. AID 651635. Potency, µM (series often up to 56.7 µM), actives largely listed as cytotoxic. 400,000 compounds, 0.49% hits; also: potency is read from the fitted curve at half-maximal effect; nearly all actives have a fitted effect of over 40% in size
USP2a inh: blocks human ubiquitin-specific protease USP2a. AID 463254. O75604. Potency, µM (titrated, usually from 38.3 µM), for the others: at the highest dose activity change, negative = inhibition, usual class: inhibitors. 330,000 compounds, 0.01% hits. USP2 core, Ub-CHOP2 coupled fluorogenic reporter, 485/531;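 also: potency is read from the fitted curve at half-maximal effect; plate controls were DMSO wells for no effect and full inhibition by NEM control for full effect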
Target sequence (O75604 whole entry, looked up): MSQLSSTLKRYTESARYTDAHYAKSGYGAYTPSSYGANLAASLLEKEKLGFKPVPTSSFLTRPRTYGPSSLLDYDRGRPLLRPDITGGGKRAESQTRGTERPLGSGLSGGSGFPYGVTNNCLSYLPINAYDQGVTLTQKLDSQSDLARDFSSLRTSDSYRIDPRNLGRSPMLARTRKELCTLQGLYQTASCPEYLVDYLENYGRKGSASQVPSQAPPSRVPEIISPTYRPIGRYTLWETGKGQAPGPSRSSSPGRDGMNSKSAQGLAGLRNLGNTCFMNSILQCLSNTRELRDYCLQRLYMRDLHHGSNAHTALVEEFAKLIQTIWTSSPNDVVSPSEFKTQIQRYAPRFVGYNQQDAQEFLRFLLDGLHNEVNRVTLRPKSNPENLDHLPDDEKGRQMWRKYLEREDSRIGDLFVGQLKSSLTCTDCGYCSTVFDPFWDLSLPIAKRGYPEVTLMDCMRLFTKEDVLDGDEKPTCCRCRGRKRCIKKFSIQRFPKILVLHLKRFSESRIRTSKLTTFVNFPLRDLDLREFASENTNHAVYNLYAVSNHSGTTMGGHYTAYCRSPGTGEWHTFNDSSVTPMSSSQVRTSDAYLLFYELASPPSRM
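USP2 core (10nM final) preincubated 30min RT with compound in 20mM Tris-HCl pH 8.0, 2mM CaCl2, 2mM beta-mercaptoethanol, 0.05% CHAPS; 25nM Ub-CHOP2 plus 25nM reporter substrate added, fluorescence (Ex485/Em531) read after 60min.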
USP1-UAF1 inh: blocks the human USP1/UAF1 deubiquitinase complex; O94782; recombinant USP1/UAF1, Ub-Rhodamine cleavage fluorescence; Potency, µM (top dose mostly 57.1 µM), for inactives: top-dose activity change, negative = inhibition, most hits filed as inhibitors; 390,000 compounds, 0.23% hits; also: potency is read from the fitted curve at half-maximal effect; % is scaled to controls: 0 for no effect and ±100 for the full control effect; nearly all actives have a fitted effect of over 60% in size
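Step one: compound is pinned into 1nM USP1/UAF1 in HEPES pH 7.8 buffer with TCEP. Step two: 15 min room-temperature incubation. Step three: Ub-Rho (150nM final) starts cleavage, tracked by fluorescence over six one-minute reads.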
The depositor's hits bear a star; i = inactive; ? = inconclusive; / = not tested or not shown; ! = not active in a repeat; [ ] = dose if it differs, or a comment. Unless noted, calls follow the shape of the dose curve; as a rule, active = well fitted curve in the direction sought with a large enough effect; inconclusive = small, poorly fitted or top-dose-only effect, or another doubt; inactive = no such curve, though single readings can be large; an effect the other way counts as inactive or inconclusive.

SMILES	ATXN2 expr inh	IL1B secr inh	S2 tox	USP2a inh	USP1-UAF1 inh
COc1ccccc1Cn1c(=S)[nH]c2ccc(F)cc2c1=O	-15%	-73*	i	1%	-15%
N#C/C(=C\c1ccco1)Sc1nc2ccccc2s1	84%	-66*	i	1%	-21%
CCc1noc(C)c1C(=O)OC(C)C(=O)c1c(C)[nH]c2ccccc12 (centres undefined)	/	-6	i	1%	-16%
O=C(CCNC(=O)c1ccco1)NCCN1C(=O)S/C(=C\c2ccc(F)cc2)C1=O	/	-28	i	1%	-22%
CC(C)=CCc1cc([C@@H]2COc3c(ccc4c3C=CC(C)(C)O4)C2)c(O)cc1O	?	-51*	/	/	-24%
Cc1ccnc(NC(=O)C2CCN(S(=O)(=O)c3cccc4nsnc34)CC2)c1	-2%	-53*	i	0%	-19%
CCc1ccc2[nH]c(=O)c(CN(Cc3ccc4c(c3)OCO4)C(=O)c3ccco3)cc2c1	-12%	-22	?	2%	-15%
Cc1ccccc1C(=O)Nc1ccc(C(=O)N/N=C/c2ccc(O)cc2)cc1	-21%	-99*	i	1%	-17%
Cc1cc(Nc2ccc3c(c2)OCCO3)c2cccc(C)c2n1	-17%	-94*	?	-2%	-14%
O=C(CCl)NC(=O)NC12CC3CC(CC(C3)C1)C2	?	-69*	?	1%	-12%
Cc1cccc(NC(=O)c2cnn(-c3ccccc3)c2C)c1C	30%	?	i	3%	-26%
CC1=C(/C=C/C(C)=C/C=C/C(C)=C/C(=O)Nc2ccc(O)cc2)C(C)(C)CCC1	20µM*!	-77*	28µM*	-15%	?
Cc1ccc(S(=O)(=O)NCCC(=O)N2CCC(Cc3ccccc3)CC2)cc1	-9%	0	i	0%	-9%
CCN(CC)CCCNC(=O)c1cc2c(-c3ccc(Cl)cc3)nn(C)c2s1	25µM*	-81*	/	1%	-17%
Cc1onc(-c2ccccc2Cl)c1C(=O)N1CCN(C/C=C/c2ccccc2)CC1	0%	-52*	i	-5%	0%
CCOc1ccc(C2C(C#N)=C(N)SC(N)=C2C#N)cc1OCC	-2%	0	i	2%	32µM*
COc1ccc(C2(c3ccc(OC)cc3)NC(=O)N(CC(=O)N(C)c3ccccc3)C2=O)cc1	-7%	?	i	0%	-25%
O=C(/C=C/c1ccc(O)cc1)c1ccc(NC2=C(N3CCCCC3)C(=O)c3ccccc3C2=O)cc1	?	?	?	-3%	16µM*
CC1CCN(C(=O)CSc2nc3ccccc3nc2Cc2ccccc2)CC1	/	/	/	/	-18%
COc1ccc(/C=C(/NC(=O)c2ccccc2)C(=O)N2CCOCC2)cc1OC	7%	-67*	i	1%	-17%
Cc1c(C(=O)NCCC#N)sc(=O)n1Cc1ccc(C(=O)N(C)C)cc1	16%	33	i	/	/
CCOc1ccccc1C(=O)N1CCC(c2nc3ccccc3o2)CC1	/	/	/	/	7%
Cc1ccc(Nc2nc(NCc3cccs3)nc3ccsc23)c(C)c1	?	-51*	?	/	/
Cc1cccc2cc(CN(CC3CCCO3)C(=O)c3cccc(F)c3)c(N(C)C)nc12 (centres undefined)	/	/	i	/	/
COc1ccc(C(C)(O)c2nc(-c3cccc(C(F)(F)F)c3)cs2)cc1 (centres undefined)	-37%	0	?	/	/
SMILES	ATXN2 expr inh	IL1B secr inh	S2 tox	USP2a inh	USP1-UAF1 inh
COc1ccc(CN2C(=O)c3ccccc3C2C(=O)NC2CCCCCC2)c(OC)c1 (centres undefined)	-25%	-54*	?	0%	-4%
O=[N+]([O-])c1ccc2nc(C(O)C(O)c3nc4ccc([N+](=O)[O-])cc4[nH]3)[nH]c2c1 (centres undefined)	-7%	21	i	?	-8%
N#Cc1c(NC(=S)NC(=O)C2CCCC2)sc2c1CCCCC2	7%	-54*	?	-3%	-23%
O=C(Cc1ccccc1)Nc1ccc2[nH]ncc2c1	10%	-58*	i	3%	-5%
CN(C)CC/C=C1\c2ccc(F)cc2Sc2cc(F)c(Cl)cc21	/	-61*	?	/	-11%
COc1ccccc1OCCCN1CCC(C(O)(c2ccccc2)c2ccccc2)CC1	?	-54*	?	/	/
Brc1ccccc1OCCNCc1ccccc1	6%	-80*	i	-1%	-10%
Cc1ncc2c(c1CNC(=O)/C=C/c1cccs1)CCN(C(=O)C1CCCO1)C2 (centres undefined)	/	/	i	/	/
CC(C)CN=c1cc(-c2ccccc2)oc2ccc(Cl)cc12	-35%	-27	?	0%	-2%
O=C(Nc1ccccc1)C(=O)Nc1ccc2c(c1)N(C(=O)C1CC1)CCC2	19%	-12	i	0%	-4%
CCC(=O)OCC(=O)[C@@]1(OC(=O)CC)[C@H](C)C[C@H]2[C@@H]3CCC4=CC(=O)C=C[C@]4(C)[C@@]3(F)[C@@H](O)C[C@@]21C	/	/	i	/	/
O=C(NCc1cccc(F)c1)c1cccc2c1C(=O)c1ccc(Cl)cc1S2(=O)=O	0%	0	i	3%	?
O=C(COc1ccccc1)NCC(c1ccco1)N1CCN(c2ccccc2F)CC1 (centres undefined)	-12%	-14	i	-1%	-12%
O=C1NC(=O)C(=Cc2ccc3nccnc3c2)S1	5%[25.6 µM]	/	/	/	/
CN(C)c1ccc(/C=C/c2nc3ccccc3c(=O)n2CCO)cc1	-4%	-9	/	9%	-3%
CCC1CSC(Nc2ccc(C(=O)/C=C/c3ccc(Oc4ccccc4)cc3)cc2)=N1 (centres undefined)	?	?	?	0%	-8%
COc1cc2c(cc1OC)C(=O)C(Br)CC2 (centres undefined)	/	2	?	/	14µM*
CN(C)CCc1cc2c(c3c1ccc1ccccc13)OCO2	/	-96*	?	1%	-11%
NC(=S)N/N=C/c1ncc(C(F)(F)F)cc1Cl	7.9µM*	-103*	14µM*	3%	-27%
CC(=O)Nc1ccc2cnn(C(C)=O)c2c1	/	10	?	/	-18%
CC1(C)Cc2ccccc2C(/C(=N\Nc2cccc(Cl)c2)C(N)=O)=N1	-25%	-54*	?	-12%	-27%
CCC1(C2CCN(C(=O)c3csc(C(C)=O)c3)CC2)NC(=O)N(CCc2scnc2C)C1=O (centres undefined)	/	/	i	/	/
CN(C)CCOCCOc1ccc(Cl)cc1C(C)(C)C	-27%	-56*	i	-9%	-4%
O=C1N=C(N2CCOCC2)S/C1=C/c1ccc(-c2ccc(F)cc2)o1	-22%	-23	i	-2%	-20%

Screening data as filed in PubChem.
